According to PubChem BioAssay AID1224921 (Broad Institute, 2016):
Out of some 1,400 compounds screened, about 350 (25%) were called active. Roughly 2% stayed inconclusive and do not appear here. The rule behind the calls is not given here. The list is a sample of the results. Measured potencies and affinities stand elsewhere.

Test: C. difficile growth inhibition, confirmation, 4-point retest (AID 1224921);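 note: plate controls were DMSO wells for no effect and levofloxacin 16 µg/mL wells for full effect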
Conditions: Clostridioides difficile clinical isolate growth, OD600, 24 h, active compounds read low; at 30 µM unless noted

Max activity, inactive:
C[C@H](CO)N1C[C@H](C)[C@@H](CN(C)Cc2cccnc2)Oc2cc(C#CC3CCCC3)ccc2S1(=O)=O 41.2%, CO[C@@H]1CN(C)C(=O)c2cc(NS(=O)(=O)c3ccc(Cl)cc3)ccc2OC[C@H](C)N(C(=O)NC(C)C)C[C@H]1C -5.33% [at 8 µM], CCCN1C[C@H](C)[C@@H](OC)CN(C)C(=O)c2cc(NC(=O)c3cccc(OC)c3)ccc2OC[C@@H]1C 12.1%, CO[C@H]1CN(C)C(=O)c2ccc(NC(C)=O)cc2OC[C@H](C)N(Cc2cccc(F)c2)C[C@H]1C -6.29% [at 1.95 µM], CCC(=O)Nc1ccc2c(c1)C(=O)N(C)C[C@H](OC)[C@@H](C)CN(C(=O)CN1CCOCC1)[C@@H](C)CO2 -6.29% [at 0.5 µM], CCCC#Cc1ccc([C@@H]2[C@@H](CO)N(S(=O)(=O)c3cccc(F)c3)[C@H]2C#N)cc1 12.2% [at 1.95 µM], CCC(=O)Nc1ccc2c(c1)OC[C@@H](C)N(C(=O)CC)C[C@@H](C)[C@@H](OC)CN(C)C2=O 3.79% [at 0.5 µM], C[C@H](CO)N1C[C@H](C)[C@H](CN(C)Cc2cccnc2)Oc2cc(C#CC3CCCC3)ccc2S1(=O)=O 20.9%, COc1ccc(NC(=O)Nc2cccc3c2O[C@H](CN(C)C(=O)NC2CCCCC2)[C@@H](C)CN([C@@H](C)CO)C3=O)cc1 7.95%, CO[C@@H]1CN(C)C(=O)c2cc(NC(=O)c3ccccc3)ccc2OC[C@H](C)N(C)C[C@@H]1C 18.3%, CN(C)C(=O)C[C@H]1CC[C@H](NC(=O)C2CCOCC2)[C@@H](CO)O1 -6%, COCC(=O)N1C[C@@H](C)[C@@H](OC)CN(C)C(=O)c2ccc(NC(=O)NC(C)C)cc2OC[C@@H]1C 17.9%, CCCC(=O)Nc1ccc2c(c1)C(=O)N(C)C[C@H](OC)[C@H](C)CN(Cc1ccccc1)[C@@H](C)CO2 25.4%, COCC(=O)Nc1ccc2c(c1)OC[C@@H](C)N(Cc1ccccc1OC)C[C@@H](C)[C@@H](OC)CN(C)C2=O 16.6%, CO[C@@H]1CN(C)C(=O)c2ccc(NC(C)=O)cc2OC[C@H](C)N(Cc2cccc(F)c2)C[C@H]1C 17.2%, C[C@H]1CN([C@@H](C)CO)C(=O)c2c(c3ccccc3n2C)-c2ccccc2CO[C@H]1CN(C)Cc1cccc(C(=O)O)c1 -5.44% [at 0.5 µM], COc1ccc(-c2ccc([C@@H]3[C@@H](C#N)N(C(=O)C4CCCC4)[C@H]3CO)cc2)cc1 25.6%, C/C=C/c1ccc2c(c1)O[C@@H](CN(C)C(=O)Cc1ccncc1)[C@H](C)CN([C@@H](C)CO)S2(=O)=O 11.6%, C[C@@H]1CN([C@H](C)CO)S(=O)(=O)c2ccc(C#CC3CC3)cc2O[C@H]1CN(C)Cc1ccccc1F 11.3% [at 1.95 µM], COCC(=O)Nc1ccc2c(c1)OC[C@@H](C)N(Cc1ccccc1)C[C@@H](C)[C@@H](OC)CN(C)C2=O -9.27% [at 1.95 µM], CCCNC(=O)Nc1ccc2c(c1)C(=O)N(C)C[C@@H](OC)[C@H](C)CN(Cc1ccccc1)[C@@H](C)CO2 16.6%, COc1cccc(C#Cc2ccc3c(c2)O[C@@H](CN(C)C)[C@@H](C)CN([C@H](C)CO)S3(=O)=O)c1 29.6%, CC(C)CC#Cc1ccc2c(c1)O[C@@H](CN(C)Cc1cccnc1)[C@@H](C)CN([C@@H](C)CO)S2(=O)=O 22.6%, O=C(C[C@@H]1C[C@H]2c3cc(NC(=O)Nc4ccc(C(F)(F)F)cc4)ccc3O[C@H]2[C@@H](CO)O1)NCCc1ccccc1 46.3%, COc1ccc(-c2ccc([C@@H]3[C@@H](C#N)N(C(=O)c4cccc(F)c4)[C@H]3CO)cc2)cc1 19.5%, COc1ccc(C#Cc2ccc3c(c2)O[C@@H](CN(C)C)[C@H](C)CN([C@H](C)CO)S3(=O)=O)cc1 12.4% [at 8 µM], CCC(=O)Nc1ccc2c(c1)OC[C@@H](C)N(CC1CCCCC1)C[C@@H](C)[C@@H](OC)CN(C)C2=O -9.08% [at 8 µM], COc1cccc(NC(=O)N[C@H]2C=C[C@H](CC(=O)Nc3ccc(-c4ccccc4)cc3)O[C@@H]2CO)c1 43%, C[C@H]1CN([C@@H](C)CO)S(=O)(=O)c2ccc(C3=CCCCC3)cc2O[C@H]1CN(C)Cc1ccncc1 40.6%, C[C@H]1CN([C@@H](C)CO)C(=O)c2cc(/C=C/c3ccccc3)cnc2O[C@@H]1CN(C)C(=O)CN(C)C -3.88% [at 0.5 µM], C[C@H](CO)N1C[C@H](C)[C@@H](CN(C)Cc2cccnc2)Oc2cc(C3=CCCCC3)ccc2S1(=O)=O 29%, N#C[C@@H]1[C@@H](c2ccc(C#Cc3ccccc3F)cc2)[C@H](CO)N1C(=O)C1CCCCC1 38.8%, C[C@@H]1CN([C@@H](C)CO)C(=O)c2c(c3ccccc3n2C)-c2ccccc2CO[C@H]1CN(C)S(=O)(=O)c1cccc(C#N)c1 31.4%, O=C(C[C@@H]1C[C@H]2c3cc(NC(=O)Nc4ccc(C(F)(F)F)cc4)ccc3O[C@H]2[C@@H](CO)O1)NCc1ccc(Cl)cc1 -9.79% [at 8 µM], C[C@@H]1CN([C@H](C)CO)S(=O)(=O)c2ccc(C3=CCCCC3)cc2O[C@H]1CN(C)Cc1ccncc1 -20.4% [at 1.95 µM], CN1C(=O)c2cc(NC(=O)c3ccc(C(F)(F)F)cc3)ccc2OC[C@H]2O[C@H](CC(=O)NCc3ccc4c(c3)OCO4)CC[C@H]21 -12.1% [at 0.5 µM], C[C@@H]1CN([C@@H](C)CO)C(=O)c2cc(C#C[C@@H](C)O)cnc2O[C@@H]1CN(C)Cc1ccc(-c2ccccc2)cc1 27.9%, CCCNC(=O)[C@@H]1[C@@H](CO)[C@@H]2Cn3c(cccc3=O)[C@H]1N2C(=O)NCCC -6.96%, CO[C@@H]1CN(C)C(=O)c2cc(NC(=O)Nc3cccc(Cl)c3)ccc2OC[C@H](C)N(C(=O)Nc2c(C)noc2C)C[C@H]1C -9.85%, COC(=O)[C@@H]1[C@@H](CO)[C@@H]2Cn3c(ccc(-c4cccc(F)c4)c3=O)[C@@H]2N1C(C)=O 11.6% [at 8 µM], COC(=O)[C@H]1[C@H](CO)[C@H]2Cn3c(ccc(-c4cccc(F)c4)c3=O)[C@H]2N1S(C)(=O)=O 23.4%, COCC1CC(c2ccccc2)OC(c2ccc(NC(=O)CCCCCCC(=O)O)cc2)O1 (stereo unspecified) 17.9%, CC(C)CC#Cc1ccc2c(c1)O[C@H](CN(C)Cc1ccc(F)cc1)[C@H](C)CN([C@H](C)CO)S2(=O)=O 23.3% [at 8 µM], C[C@H]1CN([C@@H](C)CO)S(=O)(=O)c2ccc(/C=C/c3ccccc3)cc2O[C@@H]1CN(C)Cc1cccnc1 -24.8% [at 0.5 µM], C[C@H]1CN([C@@H](C)CO)S(=O)(=O)c2ccc(/C=C/c3ccccc3)cc2O[C@@H]1CN(C)C 16.2%, C[C@@H]1CN([C@@H](C)CO)S(=O)(=O)c2ccc(/C=C/c3ccccc3)cc2O[C@@H]1CN(C)Cc1cccnc1 -27.8% [at 1.95 µM], CC(C)CC#Cc1ccc2c(c1)O[C@H](CN(C)Cc1ccc(F)cc1)[C@@H](C)CN([C@@H](C)CO)S2(=O)=O 30.5% [at 1.95 µM], C[C@@H]1CN([C@H](C)CO)S(=O)(=O)c2ccc(/C=C/c3ccccc3)cc2O[C@H]1CN(C)C 57%, CO[C@H]1CN(C)C(=O)c2cc(NC(=O)NC(C)C)ccc2OC[C@H](C)N(Cc2ccccn2)C[C@@H]1C -9.04% [at 1.95 µM], C[C@H](CO)N1C[C@H](C)[C@H](CN(C)C(=O)C2CCC2)Oc2ncc(C#Cc3cccc(F)c3)cc2C1=O 15.1% [at 8 µM], C[C@H](NC(=O)C[C@H]1C=C[C@@H](NC(=O)C2CCC2)[C@H](CO)O1)c1ccccc1 -11.6%, CNC[C@@H]1Oc2cc(-c3ccccc3F)ccc2S(=O)(=O)N([C@@H](C)CO)C[C@H]1C 20.5%, O=C(N[C@@H]1C=C[C@@H](CC(=O)N2CCCCC2)O[C@@H]1CO)c1ccc2c(c1)OCO2 15.7% [at 8 µM], CO[C@H]1CN(C)C(=O)c2cc(NS(=O)(=O)c3cccc(F)c3)ccc2OC[C@@H](C)N(Cc2cc(F)ccc2F)C[C@@H]1C 33.9%, C[C@H]1CN([C@@H](C)CO)S(=O)(=O)c2ccc(C#CCC3CCCC3)cc2O[C@@H]1CN(C)C -13.1% [at 1.95 µM], N#C[C@H]1[C@@H](c2ccc(C3=CCCCC3)cc2)[C@H](CO)N1S(=O)(=O)c1ccccc1 -7.4% [at 1.95 µM], N#C[C@@H]1[C@@H](c2ccc(C#Cc3cccnc3)cc2)[C@@H](CO)N1C(=O)C1CCCCC1 27.2%, C[C@H](CO)N1C[C@H](C)[C@H](CN(C)C)Oc2cc(C#CCC3CCCC3)ccc2S1(=O)=O 37%, C[C@@H]1CN([C@@H](C)CO)S(=O)(=O)c2ccc(C#CCC3CCCC3)cc2O[C@H]1CN(C)C(=O)CN(C)C -17.9%, C[C@@H]1CN([C@H](C)CO)S(=O)(=O)c2ccc(C#CCC3CCCC3)cc2O[C@@H]1CN(C)C 14.7% [at 8 µM], CCC(=O)N(C)C[C@H]1Oc2cc(C#CCC3CCCC3)ccc2S(=O)(=O)N([C@@H](C)CO)C[C@@H]1C 24.3%
